# Experimental data published in the supplement of paper PMC8728848.
# Many of the other results were omitted from the sample, so the strongest signals are more common in it than they were.
# B1: CCL1 (Coprinopsis cinerea) (protein)
# chain: MDTQAKPPAGRYVIYNRVLSPNGEKLALTYPGYQREALTLTPLHHSANQIWILNNWDATTSSLTPETARNTQVGWGSGNVPIVLPPGNYVWTLASSAGGYIIQDGGKTVYWNAGEAVANTKVSIGGDNGLQARWIFERV
# Assays:
# Assay in all cases: glycan array binding signal (z-score within array); higher = stronger binding
# Conditions in all cases: glycan notation: IUPAC condensed, linker removed
# Gal6S(b1-3)GlcNAc = molecular target: Gal6S(b1-3)GlcNAc
# Outline: (§1)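 Glycan array data came from 3228 arrays in the Consortium for Functional Glycomics database, and only arrays with an available protein sequence were kept. Glycan names were put into IUPAC-condensed notation, and columns mapping to the same glycan were averaged. The binding signal is a within-array Z-score, averaged across arrays of one protein sequence run at different concentrations or buffers and across linkers. A negative Z-score can be read as non-binding.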
# GalNAc(b1-4)GlcNAc = molecular target: GalNAc(b1-4)GlcNAc
# Outline: as §1
# Glc(b1-4)Glc = molecular target: Glc(b1-4)Glc
# Outline: as §1
# Glc(b1-6)Glc = molecular target: Glc(b1-6)Glc
# Outline: as §1
# [1] = molecular target: Man(a1-2)Man(a1-3)[Man(a1-2)Man(a1-6)]Man
# Outline: as §1
# [2] = molecular target: Man(a1-2)Man(a1-6)[Man(a1-3)]Man(a1-6)[Man(a1-2)Man(a1-2)Man(a1-3)]Man(b1-4)GlcNAc(b1-4)GlcNAc
# Outline: as §1
# [3] = molecular target: Neu5Ac(a2-3)Gal(b1-3)GalNAc(b1-4)[Neu5Ac(a2-3)]Gal(b1-4)Glc
# Outline: as §1
# [4] = molecular target: Neu5Ac(a2-3)Gal(b1-3)GlcNAc
# Outline: as §1
# [5] = molecular target: Neu5Ac(a2-3)Gal(b1-3)[Neu5Ac(a2-6)]GalNAc
# Outline: as §1
# [6] = molecular target: Neu5Ac(a2-3)Gal(b1-4)GlcNAc(b1-3)Gal(b1-4)[Fuc(a1-3)]GlcNAc
# Outline: as §1
# [7] = molecular target: Neu5Ac(a2-3)Gal(b1-4)[Fuc(a1-3)]GlcNAc(b1-3)Gal
# Outline: as §1
# [8] = molecular target: Neu5Ac(a2-3)Gal(b1-4)[Fuc(a1-3)]GlcNAc(b1-3)Gal(b1-4)[Fuc(a1-3)]GlcNAc(b1-3)Gal(b1-4)[Fuc(a1-3)]GlcNAc
# Outline: as §1
# [9] = molecular target: Neu5Ac(a2-3)Gal6S(b1-4)[Fuc(a1-3)]GlcNAc
# Outline: as §1
# [10] = molecular target: Neu5Ac(a2-3)[Neu5Ac(a2-6)]GalNAc
# Outline: as §1
# [11] = molecular target: Neu5Ac(a2-8)Neu5Ac(a2-3)[GalNAc(b1-4)]Gal(b1-4)Glc
# Outline: as §1
binder,measurement,setting,value
B1,glycan array binding signal (z-score),Gal6S(b1-3)GlcNAc,-0.152
same,glycan array binding signal (z-score),GalNAc(b1-4)GlcNAc,-0.159
same,glycan array binding signal (z-score),Glc(b1-4)Glc,-0.115
same,glycan array binding signal (z-score),Glc(b1-6)Glc,-0.128
same,glycan array binding signal (z-score),[1],-0.124
same,glycan array binding signal (z-score),[2],-0.138
same,glycan array binding signal (z-score),[3],-0.132
same,glycan array binding signal (z-score),[4],-0.117
same,glycan array binding signal (z-score),[5],1.63
same,glycan array binding signal (z-score),[6],-0.148
same,glycan array binding signal (z-score),[7],3.29
same,glycan array binding signal (z-score),[8],1.58
same,glycan array binding signal (z-score),[9],1.5
same,glycan array binding signal (z-score),[10],-0.149
same,glycan array binding signal (z-score),[11],-0.127
